Experimental data taken from PubChem BioAssay (NCI).
The panel holds about 79,000 compounds, 15% with a hit somewhere; the sample as a whole holds those more often. A number with no mark means an inactive call. Calls of active or inactive are those of the source. No stated cut-off is given here; in the data, active means growth inhibition above about 70%; inactive means the rest.

Assays:
[1] = NCI Yeast Anticancer Drug Screen. Data for the rad50 strain (AID 155);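 further: 0% = growth of vehicle-only cultures of the same strain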; details: S. cerevisiae rad50 strain growth inhibition; at 50.0 µM; active compounds read high
Method in brief: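 Cells are treated with compound, grown, and their growth is then scored against vehicle-only cultures of the same repair-deficient yeast strain.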

[2] = NCI Yeast Anticancer Drug Screen. Data for the mec2-1 strain (AID 157); details: S. cerevisiae mec2-1 strain, at 50.0 µM, active compounds read high
Method in brief: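 Cells of the genetically defined mec2-1 yeast strain are incubated with test compound. Inhibition of growth is calculated against vehicle-treated controls.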

[3] = NCI Yeast Anticancer Drug Screen. Data for the sgs1 mgt1 strain (AID 161);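 further: 0% = growth of cultures given vehicle only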; details: S. cerevisiae sgs1 mgt1 strain, at 50.0 µM, active compounds read high
Method in brief: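 Read-out: growth inhibition vs vehicle controls. Cells: mutant yeast strain deficient in DNA damage repair.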

[4] = NCI Yeast Anticancer Drug Screen. Data for the cln2 rad14 strain (AID 165);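 further: 0% = growth equal to vehicle treated cultures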; details: S. cerevisiae cln2 rad14 strain, at 50.0 µM, active compounds read high
Method in brief: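 The screen exposed genetically defined yeast (cln2 rad14) to test compounds and scored growth inhibition relative to vehicle-treated controls.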

[5] = NCI Yeast Anticancer Drug Screen. Data for the bub3 strain (AID 167); details: S. cerevisiae bub3 mutant strain, at 50.0 µM, active compounds read high
Method in brief: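 Part of a panel of yeast mutants defective in DNA damage repair or cell cycle regulation. Each strain is grown with compound, and inhibition is calculated relative to solvent-treated cultures.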

[6] = NCI Yeast Anticancer Drug Screen. Data for the mlh1 rad18 strain (AID 175); details: S. cerevisiae mlh1 rad18 strain growth inhibition; at 50.0 µM; active compounds read high
Method in brief: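 Compound-treated yeast growth, normalised to vehicle controls. Strain bears defined DNA repair mutations.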

Row | Structure (SMILES) | growth inhibition [1] | growth inhibition [2] | growth inhibition [3] | growth inhibition [4] | growth inhibition [5] | growth inhibition [6]
1 | C=C(C)CCCCCCCCC | -4.8% | -5.8% | 17.6% | 1.4% | 3% | -3.25%
2 | COC(=O)CCc1ccc(C2CO2)cc1 (stereo unspecified) | -1.4% | 6.15% | -9.5% | -0.2% | -11.2% | 10.3%
3 | CS(=O)(=O)CC(O)(c1ccccc1)c1ccccc1 | -21.4% | -2.4% | 9.5% | -13.3% | 1.55% | 28.1%
4 | c1scc2c1COCCOCCOCCOCCOCCOCCOC2 | -21.7% | -14.8% | 10.4% | 5.05% | 6.3% | -6.9%
5 | O=C(NC(=O)c1cccc(Cl)c1)Nc1ccccc1 | 3.1% | -15.1% | -19.6% | -22% | -10.7% | -5.15%
6 | O=C(c1nc2ccccc2[nH]c1=O)C(O)c1ccccc1 (stereo unspecified) | 6.9% | -23.6% | -3.1% | 17.4% | -12.8% | -2.2%
7 | O=[N+]([O-])C(=C1NCCN1)C(Cl)=C(Cl)Cl | -43% | -27.9% | 5.3% | -18.6% | -1.2% | -26%
8 | COc1ccc(C(C#N)C(=O)CCC(=O)C(C#N)c2ccc(OC)c(OC)c2)cc1OC (stereo unspecified) | 28.3% | 2.9% | -8.65% | -15.3% | -2.8% | 26.8%
9 | COc1ccccc1CC/C(C)=N/NS(=O)(=O)c1ccc(C)cc1 | 10.8% | 4.1% | 6.35% | -24.1% | 11.5% | 6.5%
10 | COC1=C2CC(C)CC(OC)C(OC(C)=O)C(C)/C=C(\C)C(OC(N)=O)C(OC)/C=C\C=C(/C)C(=O)NC(=CC1=O)C2=O (stereo unspecified) | 90% (active) | 91% (active) | 92.2% (active) | 87.2% (active) | 90.7% (active) | 89.4% (active)
11 | O=C(c1ccccc1)c1ccc(OCCOc2ccc(C(=O)c3ccccc3)cc2)cc1 | -0.7% | -1.7% | 2.15% | -15.1% | 3.9% | -13.2%
12 | C=CCNC(=S)/N=C/C(C(=O)Nc1ccc(Cl)cc1)=C(\C)O | -34.1% | -10.1% | -30.2% | 6.6% | -16.8% | -12.8%
13 | O=C=Nc1ccccc1[N+](=O)[O-] | -4.25% | -28% | -15.8% | -65.5% | -0.55% | -9.2%
14 | CC1=CC(=O)C(=Ic2ccccc2)C(=O)O1 | 11.2% | -8.25% | 4.6% | 9.65% | -3.85% | 14.6%
15 | O=c1[nH]cnc2c1CN(c1ccc(Cl)cc1)C2 | -14.5% | 3.45% | -11.3% | -29.6% | -19.2% | -1.9%
16 | CCNc1nc2c(N)ncnc2n1C1OC(CO)C(O)C1O (stereo unspecified) | 12.8% | -8.4% | 6.45% | -3.35% | -0.1% | -6.6%
17 | Cc1ccc(S(=O)(=O)N(N)CCC#N)cc1 | 7.3% | 4.55% | 14.8% | -24.1% | -10.1% | 14.6%
18 | Clc1nncc(SCc2ccccc2)c1SCc1ccccc1 | 17.2% | 11.6% | 8.3% | -9% | 22.5% | 8.4%

Row | Structure (SMILES) | growth inhibition [1] | growth inhibition [2] | growth inhibition [3] | growth inhibition [4] | growth inhibition [5] | growth inhibition [6]
19 | CN1CCC(=O)C(c2ccccc2)(c2ccccc2)CC1 | -8% | -8.6% | 3.45% | -24.9% | 28.4% | -26.7%
20 | CCC1(C)CC(C)(C)c2ccc(C)cc21 (stereo unspecified) | -0.8% | -2.75% | -6.4% | -9.2% | -2.9% | -2.25%
21 | COc1c(C)c(OCC=C(C)C)cc(CO)c1CO | 11.8% | -3.2% | -13.9% | -8.15% | -0.95% | -84.5%
22 | CC(C)C(C)(C(N)=O)C(C)C | 14.3% | 17.4% | 10.2% | 17.9% | -1.25% | -1.4%
23 | CCCC(C)(CCC)OC(=O)Nc1cccc2ccccc12 | -3% | -4.2% | -4.4% | -10.7% | 6.95% | 15.2%
24 | CN(C)CCCc1c2ccccc2nc2ccc(Cl)cc12 | 12.5% | 4.5% | -10% | -2.65% | 2.65% | 26.5%
25 | O=C(OC1CCC2(CC1)N=NC1(CCC(OC(=O)c3ccccc3)CC1)S2)c1ccccc1 (stereo unspecified) | -1.15% | 18.3% | -2.25% | -7.6% | -1.1% | 8.1%
26 | CC(C)CNC(=O)Cn1c2c(c3ccccc31)CCCC2 | -4.5% | -32.7% | 1.4% | 3.75% | -14.8% | -10.8%
27 | S=C(Nc1ccccc1)NC1SNC(=Nc2ccccc2)N1c1ccccc1 (stereo unspecified) | 98.2% (active) | 99.4% (active) | 98.8% (active) | 99.3% (active) | 99.3% (active) | 99% (active)
28 | CC(=O)c1cc2ccccc2n(O)c1=N | -32.9% | -10.8% | -24% | 17.1% | -15.2% | -17.3%
29 | CC1(C)N=C(N)N=C(N)N1CCCCc1ccccc1 | -23.7% | -41.9% | -27.4% | -25.4% | -71.8% | -16.6%
30 | O=C(O)c1c(Br)c(Br)c(Br)c(Br)c1C(=O)Nc1ccccc1F | 7% | -3.3% | 7.55% | 20.2% | 4% | 12.4%
31 | CC(=O)O[C@@H]1[C@H]2[C@@H](OC(=O)c3ccccc3)[C@@H](C)C[C@]2(O)[C@H](OC(C)=O)[C@@]2(C)[C@@H]3CC(C)(C)C(=O)[C@]3(OC(C)=O)C[C@@]12C | 25% | 31.1% | 6.4% | 5.3% | 15.2% | 39.4%
32 | CSc1ccc(NC(=O)c2ccc([N+](=O)[O-])cc2)cc1 | -1.1% | 5.6% | 10.3% | -13.3% | 25.9% | 3.05%
33 | NC(=O)N/N=C/c1ccncc1 | -7.15% | 28.6% | -24.9% | -7.05% | 8.6% | 7.45%
34 | O/N=C(\c1ccccc1)C1c2ccccc2-c2ccccc21 | -10.1% | -17.9% | -19.9% | 21.4% | -5.9% | -17.4%
35 | N#CC(C(=O)CCc1nc2ccccc2[nH]1)c1nc2ccccc2s1 (stereo unspecified) | 6.75% | -3.5% | -9.55% | -17.8% | 4.35% | -0.6%
36 | CCN(CC)CCOC(C)=O | 8.25% | -15.7% | -19.4% | 0.7% | -11.1% | -26.3%
